# Experimental data reported in PubChem BioAssay (Tox21).
# Records with an inconclusive call do not appear. A call without a number means that no potency is given here. Activity calls are given as the source filed them. The call rests on the fitted dose curve; in most records, active means well fitted inhibition curve with a large enough effect in the repeat runs; inconclusive means weak or mixed curves, or effect the other way; inactive means no such curve, though single readings can be large or run the other way.
# Target: Nuclear receptor ROR-gamma (Homo sapiens) (UniProt P51449)
# Test: qHTS assay to identify small molecule antagonists of the retinoid-related orphan receptor gamma (ROR-gamma) signaling pathway (AID 1159521; further: nearly all actives have a fitted effect of over 50% in size)
# Details: Tet-on RORgamma CHO cells, RORE-luciferase, 16 h; series mostly up to 92.4 µM
# Source text: U.S. Tox21 Program National Center for Advancing Translational Sciences [NCATS] NIH Chemical Genomics Center [NCGC] U.S. Environmental Protection Agency [EPA] National Institutes of Environmental Health Sciences [NIEHS] National Toxicology Program [NTP] U.S. Food and Drug Administration [FDA] Tox21 Assay Overview: Nuclear steroid hormone receptors are involved in many biological processes including inflammatory responses, cell proliferation, and apoptosis. Environmental factors or compounds disrupting these nuclear receptor pathways and gene expression may promote susceptibility to immunotoxicants and autoimmune diseases. One important group of these expression factors are the retinoid-related orphan receptors. To assess compounds that may interfere with the retinoid-related orphan receptor gamma (ROR-gamma) transcription factor, a cell-based luciferase assay was used. The CHO cell-based assay utilizes a TET-inducible ROR expression factor and ROR response element-LUC reporter gene. Reporter gene activity was induced using Doxycycline Hyclate and measured after 16 hr incubation. Tet-on ROR gamma CHO cells were used to screen against the Tox21 10K compound library for ROR gamma antagonists by quantification of decreased reporter gene activity in terms of decreased luminescence.
# Tox21 Assay Protocol Summary: Tet-on ROR gamma CHO cells were dispensed at 1,000 cells in 4 uL of culture medium per well into white wall/solid bottom 1536-well plates using a Multidrop Combi (Thermo Scientific, Waltham, MA) dispenser. Following incubation at 37 C and 5% CO2 for 4 hr, 23 nL of compounds dissolved in DMSO, positive controls or DMSO only were transferred by a Pintool station (Kalypsys, San Diego, CA) and after 2 hr incubation at 37 C, one ul of 1 uM (final concentration) of Doxycycline Hyclate was added to all the wells by using a Flying Reagent Dispenser (FRD) (Aurora Discovery, San Diego, CA). After 16 hr incubation at 37 C and 5% CO2, 5 uL of ONE-Glo reagent (Promega Corporation, Madison, WI) was added to each assay plate using FRD. After 30 min incubation at room temperature, luminescence was quantified on a ViewLux plate reader (Perkin Elmer, Waltham, MA).
# Potency means the concentration at half of the fitted maximal effect.
row,SMILES,Potency
1,C/C=C(/C(=C/C)c1ccc(O)cc1)c1ccc(O)cc1,inactive
2,CC=C(Cl)Cl,inactive
3,CC1=C(CC=O)C(C)(C)CCC1,inactive
4,NCCNCCO,inactive
5,COc1ccccc1NC(=O)c1cc2ccccc2cc1O,30.6 µM (active)
6,COc1cc(Nc2c(C#N)cnc3cc(OCCCN4CCN(C)CC4)c(OC)cc23)c(Cl)cc1Cl,inactive
7,CC(C)c1nc(CN(C)C(=O)N[C@H](C(=O)N[C@@H](Cc2ccccc2)C[C@H](O)[C@H](Cc2ccccc2)NC(=O)OCc2cncs2)C(C)C)cs1,inactive
8,O=C=Nc1cccc(C(F)(F)F)c1,inactive
9,CCCCCCCCCCCCCCN(CCO)CCO,30.6 µM (active)
10,CCC(C)(C)OC,inactive
11,OCCOCC#CCOCCO,inactive
12,Oc1cccc(O)c1O,inactive
13,c1ccc2c(c1)CCc1ccccc1N2,inactive
14,CCOC(=O)/C=C/C(=O)OCC,inactive
15,COc1cc(C(=O)NC2CCN(C)CC2)ccc1Nc1ncc2c(n1)N(C1CCCC1)CC(F)(F)C(=O)N2C,15.8 µM (active)
16,O=C(/C=C/c1ccc(O)c(O)c1)O[C@@H]1C[C@@](OC(=O)/C=C/c2ccc(O)c(O)c2)(C(=O)O)C[C@@H](O)[C@@H]1O,inactive
17,C=CC(=O)OCC1CC2CC1C1CCC(COC(=O)C=C)C21 (stereo not given),54.5 µM (active)
18,C(=C\c1ccccc1)/c1ccccc1,inactive
19,CC1(C)[C@H](C(=O)O)N2C(=O)C[C@H]2S1(=O)=O,inactive
20,C[C@@H](O)[C@H]1C(=O)N2C(C(=O)O)=C([C@H]3CCCO3)S[C@H]12,inactive

row,SMILES,Potency
1,C[C@]12CC[C@@H]3c4ccc(O)cc4CC[C@H]3[C@@H]1CC[C@@H]2OC(=O)CCC1CCCC1,30.6 µM (active)
2,CCC1(CO)COCOC1,inactive
3,c1ccc(C[n+]2cccc3ccccc32)cc1,inactive
4,CC(O)c1ccccc1 (stereo not given),inactive
5,CCCCCCCCOc1ccc(C(=O)O)cc1,inactive
6,O=[N+]([O-])c1ccc(Nc2ccc(Nc3ccccc3)c(S(=O)(=O)O)c2)c([N+](=O)[O-])c1,inactive
7,O=C1c2ccccc2C(=O)C1c1nc2ccccc2c(Br)c1O,inactive
8,CCOc1ccc(Cc2nccc3cc(OCC)c(OCC)cc23)cc1OCC,7.5 µM (active)
9,CC(C)C=O,inactive
10,Cc1cc(C)cc(N)c1,inactive
11,CCCCOc1ccc(OCCCN2CCOCC2)cc1,inactive
12,CC(=O)N/N=C/c1ccc([N+](=O)[O-])o1,inactive
13,c1csc(SSc2cccs2)c1,24.3 µM (active)
14,CN1CC(=O)N2[C@H](c3ccc4c(c3)OCO4)c3[nH]c4ccccc4c3C[C@@H]2C1=O,inactive
15,CN1C(=O)c2ccccc2C1=O,inactive
16,O[C@@H]1CO[C@H]2[C@@H]1OC[C@@H]2O,inactive
17,O=C(O)CCc1nc(-c2ccccc2)c(-c2ccccc2)o1,inactive
18,CC(=O)OCCN(CCOC(C)=O)c1ccc(N=Nc2ccc([N+](=O)[O-])cc2C#N)cc1,inactive
19,CCOc1ccccc1O[C@H](c1ccccc1)[C@H]1CNCCO1,inactive
20,Cc1ccc(CO)cc1,inactive
